Bioassay records: PubChem BioAssay, several laboratories
Yp Topo-I inh = blocks Yersinia pestis topoisomerase I activity. activity, % at 10 µM. 360,000 compounds, 0.064% hits. AID 504884. Y. pestis Topo-I cleavage product accumulation, plate reader; in the data active means activity above about 50%, passing the limit was not always enough
DUSP3 inh = DUSP3 (human) phosphatase inhibition. recombinant VHR phosphatase, pNPP absorbance. inhibition, % at 13.3 µM. 290,000 compounds, 0.52% hits. P51452; in the data active means inhibition above about 50%
Target sequence (P51452 whole entry, looked up): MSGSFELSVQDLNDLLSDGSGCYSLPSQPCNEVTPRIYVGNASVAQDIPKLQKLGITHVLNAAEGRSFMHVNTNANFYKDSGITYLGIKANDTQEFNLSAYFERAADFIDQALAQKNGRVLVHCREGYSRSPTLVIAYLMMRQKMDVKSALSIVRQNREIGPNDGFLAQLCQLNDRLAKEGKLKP
PrPC TRFRET = cell surface PrPC inhibition, primary TR-FRET screen; 370,000 compounds, 0.43% hits; TR-FRET read-out; AID 720596; P04156; inhibition, % at 13.8 µM; in the data active means inhibition above about 24%; further: 0% = median of the test wells and 100% = reference compound wells
CCHFV vOTU inh = blocks the CCHF virus ovarian tumor domain protease. AID 651958. 370,000 compounds, 0.55% hits. CCHFV vOTU protease, Pep-AMC fluorescence. inhibition, % at 11.5 µM; in the data active means inhibition above about 30%; further: 0% = vehicle wells with enzyme and 100% = no enzyme wells
MazEF act = MazEF (E. coli) toxin RNase activation | activation, % at 20 µM | 350,000 compounds, 0.32% hits | AID 504720 | FAM/BHQ RNA-DNA oligo cleavage fluorescence, 5 h; in the data active means activation above about 50%
Target sequence (P0AE70 whole entry, looked up): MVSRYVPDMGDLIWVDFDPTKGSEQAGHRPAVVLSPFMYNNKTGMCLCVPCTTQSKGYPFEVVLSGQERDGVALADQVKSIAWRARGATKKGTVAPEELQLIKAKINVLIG
Vc quorum ag-1 = quorum light induction in luxS cqsA deficient V. cholerae | activation, % at 18.7 µM | 350,000 compounds, 0.16% hits | V. cholerae BH1578 lux reporter, luminescence, 6 h; in the data active means activation mostly above about 9.7%, no sharp cut-off
Vc quorum ag-2 = quorum light induction in BH1578 reporter strain; shares compounds with Vc quorum ag-1; V. cholerae BH1578 lux reporter, luminescence, 6 h; activation, % at 50 µM; 620 tested, under 10 active; AID 602243; call rule not given here
HeLa 24h tox = kills HeLa cells within 24 hours; shares compounds with Vc quorum ag-1; HeLa viability, CellTiter-Glo ATP luminescence; activity change, negative = cytotoxicity, % at 35 µM; 25 tested, under 10 active; AID 624140;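 active means signal drop with fitted half-maximal concentration at or below twice the highest valid dose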
Active calls of the source: *. In the library only some 1.8% were active in any assay of this set; here they are far more common.

How did COc1ccc(-c2cc(C(=O)Nc3c(C)n(C)n(-c4ccccc4)c3=O)no2)cc1OC do in these assays?
Yp Topo-I inh: -4.1; DUSP3 inh: 18.4; PrPC TRFRET: -0.1; CCHFV vOTU inh: 3.3; MazEF act: -2.3; Vc quorum ag-1: 3.6

What do the screens show for `O=C(Oc1ccc2ccc(OC(=O)N3CCOCC3)cc2c1)N1CCOCC1`?
Yp Topo-I inh: 2.7; DUSP3 inh: -1.4; PrPC TRFRET: -4.5; CCHFV vOTU inh: -6.4; MazEF act: 2.5; Vc quorum ag-1: 16.7*; Vc quorum ag-2: 11.2

How did CCCC(C)C(=O)NC1CCCCN(C)C1=O (centres undefined) do in these assays?
PrPC TRFRET: -0.1; CCHFV vOTU inh: -9.7

What do the screens show for `CCN(C(=O)COc1ncnc2ccc(Br)cc12)C1CCS(=O)(=O)C1` (centres undefined)?
Yp Topo-I inh: -7.5; DUSP3 inh: 5.0; PrPC TRFRET: -9.4; CCHFV vOTU inh: 0.2; MazEF act: 5.1; Vc quorum ag-1: 16.7*; Vc quorum ag-2: -1.3

How did COc1ccc(NC(=O)COc2cccc3c2CCNC3=O)cc1 do in these assays?
Yp Topo-I inh: 3.2; PrPC TRFRET: 7.4; CCHFV vOTU inh: 1.6; MazEF act: -4.6; Vc quorum ag-1: 27.5*; Vc quorum ag-2: 3.2

Results for COc1cc2cccc(OC)c(=O)c2c(O)c1OC ?
Yp Topo-I inh: -6.9; DUSP3 inh: -1.0; PrPC TRFRET: -27.8; CCHFV vOTU inh: 10.7; MazEF act: -0.1; Vc quorum ag-1: -0.5

What do the screens show for `CCOC(=O)N1CCN(C(=O)C[C@H]2C[C@@]3(C(=O)OC)C(=C[C@H](C(C)C)O[C@@H]3C3CC3)N(Cc3ccco3)C2=O)CC1`?
PrPC TRFRET: -0.2; CCHFV vOTU inh: 3.9

What do the screens show for `O=C(CN1C(=O)COc2ccccc21)c1ccc(Cl)cc1`?
Yp Topo-I inh: -7.3; DUSP3 inh: 25.3; PrPC TRFRET: 8.6; CCHFV vOTU inh: -1.0; MazEF act: 3.9; Vc quorum ag-1: 16.7*; Vc quorum ag-2: 0.5

How did CC(CCN1CCC(C(O)(c2ccccc2)c2ccccc2)CC1)Oc1ccc(F)cc1 (centres undefined) do in these assays?
PrPC TRFRET: 1.0; CCHFV vOTU inh: 4.2

What do the screens show for `COc1ccc(/C=C(\C#N)C(=O)N2COCC2(C)C)cc1`?
Yp Topo-I inh: -3.2; DUSP3 inh: 32.2; PrPC TRFRET: -2.5; CCHFV vOTU inh: -6.2; MazEF act: 12.8; Vc quorum ag-1: -0.5

How did CC(C)C[C@@H]1COc2cccc(NC3CC3)c2S(=O)(=O)N1 do in these assays?
PrPC TRFRET: 9.1; CCHFV vOTU inh: 0.3

What do the screens show for `O=C(NCCc1ccc(F)cc1)C1CCC(=O)N(CC2CCCCC2)C1` (centres undefined)?
Yp Topo-I inh: -2.7; PrPC TRFRET: 2.4; CCHFV vOTU inh: -7.8; MazEF act: 5.8; Vc quorum ag-1: -0.8

What do the screens show for `O=C(COc1ccc2c(c1)oc(=O)c1ccccc12)NC(Cc1ccc(Cl)cc1)C(=O)O` (centres undefined)?
Yp Topo-I inh: 22.6; DUSP3 inh: 28.8; PrPC TRFRET: -1.0; CCHFV vOTU inh: -57.4; MazEF act: -2.5; Vc quorum ag-1: -0.3

What do the screens show for `Cc1ccc(C)c(-c2ccc(=O)n(Cc3ccc(F)cc3Cl)n2)c1`?
Yp Topo-I inh: 41.5; DUSP3 inh: 5.3; PrPC TRFRET: -6.3; CCHFV vOTU inh: 7.6; MazEF act: 0.7; Vc quorum ag-1: -0.4

How did Cc1ccc(Cn2nnc3c2-c2cc(F)ccc2S(=O)(=O)N(C(C)(C)C)C3)cc1 do in these assays?
PrPC TRFRET: 9.3; CCHFV vOTU inh: 11.1

How did CCN(CC)C(=O)CC[C@@H]1CC[C@]2(CCCN(C(=O)c3ccco3)C2)O1 do in these assays?
PrPC TRFRET: -0.4; CCHFV vOTU inh: -2.6

Results for COCCCNC(=O)Cn1cc(/C=C2\C(=O)NC(=O)N(c3ccccc3F)C2=O)c2ccccc21 ?
Yp Topo-I inh: 3.2; DUSP3 inh: 9.5; MazEF act: -502.7; Vc quorum ag-1: inactive

How did Cc1ccc(C)c(NC(=O)CN(C)C(=O)CCN2C(=O)c3ccccc3C2=O)c1 do in these assays?
Yp Topo-I inh: -2.7; DUSP3 inh: 28.2; PrPC TRFRET: -3.2; CCHFV vOTU inh: -2.0; MazEF act: 8.3; Vc quorum ag-1: 25.0*; Vc quorum ag-2: 0.1
